Measurements as given in PubChem BioAssay (NCI).
Compounds without any hit were thinned out: in the full panel of roughly 83,000, 20% have a hit.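 Negative percent growth values reflect cell death: -40 means 40% of the cells present at the start died, and -100 means all died.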 Active and inactive are the calls of the source. Rule for the calls: active = growth percent below 10; inactive = the rest.

What was measured:
Experiment in all cases: NCI-60 one-dose screen, 48 h (100 = growth as untreated, 0 = no growth, -100 = all killed)
Settings in all cases: 10 µM
NCI-H226 lung = tested on: NCI-H226 lung
NCI-H322M lung = tested on: NCI-H322M lung
HOP-62 NSCLC = tested on: HOP-62 NSCLC
NCI-H460 lung = tested on: NCI-H460 lung
A549/ATCC NSCLC = tested on: A549/ATCC NSCLC
786-0 renal = tested on: 786-0 renal
COLO 205 colon = tested on: COLO 205 colon
NCI-H522 lung = tested on: NCI-H522 lung
HOP-92 NSCLC = tested on: HOP-92 NSCLC

Measured: growth

O=S(=O)(O)c1ccc(O)c2ccccc12
inactive: NCI-H226 lung 102% | NCI-H322M lung 110% | HOP-62 NSCLC 107% | NCI-H460 lung 115% | A549/ATCC NSCLC 118% | 786-0 renal 101% | COLO 205 colon 121%

O=C1NC(=O)C2C(=O)NC(=O)C1C21CCc2ccccc21 (stereo unspecified)
inactive: NCI-H226 lung 87.7% | NCI-H322M lung 106% | HOP-62 NSCLC 94.3% | NCI-H460 lung 115% | NCI-H522 lung 97.4% | A549/ATCC NSCLC 103% | 786-0 renal 101% | COLO 205 colon 125%

O=P(O)(O)OCC(O)CO (stereo unspecified)
inactive: NCI-H322M lung 107% | HOP-62 NSCLC 104% | NCI-H460 lung 109% | HOP-92 NSCLC 96.1% | A549/ATCC NSCLC 97.3% | 786-0 renal 101% | COLO 205 colon 110%

O=C(O)CCCC(=O)O
inactive: NCI-H322M lung 98.9% | HOP-62 NSCLC 97.7% | NCI-H460 lung 101% | HOP-92 NSCLC 72.6% | NCI-H522 lung 99.7% | A549/ATCC NSCLC 97.9% | 786-0 renal 106% | COLO 205 colon 97.1%

CCCC1(c2ccccc2)NC(=O)NC1=O (stereo unspecified)
inactive: NCI-H226 lung 97% | NCI-H322M lung 124% | HOP-62 NSCLC 102% | NCI-H460 lung 109% | HOP-92 NSCLC 78.4% | A549/ATCC NSCLC 119% | COLO 205 colon 114%

CCC(C)(O)c1ccc(C)cc1 (stereo unspecified)
inactive: NCI-H226 lung 103% | HOP-62 NSCLC 98.1% | NCI-H460 lung 105% | HOP-92 NSCLC 103% | NCI-H522 lung 109% | A549/ATCC NSCLC 111% | 786-0 renal 109%

COc1cccc(/C=N/NC(=S)NC2CC3CCC2C3)c1O (stereo unspecified)
inactive: NCI-H322M lung 62.2% | HOP-62 NSCLC 39.6% | HOP-92 NSCLC 55.5% | NCI-H522 lung 64.7% | A549/ATCC NSCLC 43.9% | 786-0 renal 86.3% | COLO 205 colon 105%
active: NCI-H460 lung 3.68%

CCOC(=O)c1cc(/C=C/c2ccc(Cl)cc2Cl)on1
active: NCI-H460 lung 3.82% | 786-0 renal -68.6%
inactive: NCI-H226 lung 14.9% | NCI-H322M lung 81.6% | HOP-62 NSCLC 81% | HOP-92 NSCLC 100% | NCI-H522 lung 54.5% | A549/ATCC NSCLC 91.6% | COLO 205 colon 57.4%

NC(C(=O)O)c1ccc([N+](=O)[O-])cc1 (stereo unspecified)
inactive: NCI-H226 lung 103% | NCI-H322M lung 111% | HOP-62 NSCLC 96.5% | NCI-H460 lung 108% | A549/ATCC NSCLC 109% | 786-0 renal 109% | COLO 205 colon 104%

CSc1[nH]c(=O)ncc1F
inactive: NCI-H226 lung 99.7% | NCI-H322M lung 97.8% | HOP-62 NSCLC 109% | NCI-H460 lung 106% | HOP-92 NSCLC 116% | NCI-H522 lung 100% | A549/ATCC NSCLC 93.3% | 786-0 renal 104% | COLO 205 colon 110%

O=C(O)c1cccc([N+](=O)[O-])c1
inactive: NCI-H226 lung 107% | NCI-H322M lung 97.4% | NCI-H460 lung 106% | HOP-92 NSCLC 96% | NCI-H522 lung 112% | A549/ATCC NSCLC 105% | 786-0 renal 104% | COLO 205 colon 113%

C/C(=N\O)C1(O)CCCCC1
inactive: NCI-H226 lung 97.7% | NCI-H322M lung 87.6% | HOP-62 NSCLC 106% | NCI-H460 lung 98.3% | NCI-H522 lung 92.8% | A549/ATCC NSCLC 102% | 786-0 renal 99% | COLO 205 colon 99.4%

COc1cc(C(=O)NC(=S)Nc2ccc3ccccc3c2)cc(OC)c1OC
inactive: NCI-H226 lung 88.9% | NCI-H322M lung 101% | HOP-62 NSCLC 95.8% | NCI-H460 lung 107% | A549/ATCC NSCLC 89.7% | 786-0 renal 116% | COLO 205 colon 84.2%
active: NCI-H522 lung -23.4%

O=c1cc(-c2ccccc2)[nH]c2c1CCCC2
active: NCI-H460 lung 7.59% | COLO 205 colon -10.1%
inactive: NCI-H226 lung 54.3% | NCI-H322M lung 50.8% | HOP-62 NSCLC 28.8% | HOP-92 NSCLC 46.7% | A549/ATCC NSCLC 36.6% | 786-0 renal 36.4%

O=S(=O)(O)c1ccc(Cl)c(Cl)c1
inactive: NCI-H226 lung 111% | NCI-H322M lung 127% | HOP-62 NSCLC 102% | NCI-H460 lung 110% | HOP-92 NSCLC 94.3% | A549/ATCC NSCLC 95.5% | 786-0 renal 98.5% | COLO 205 colon 117%

CCOc1ccc(/C=N/N=C(N)N)cc1OCC
inactive: NCI-H226 lung 93.3% | NCI-H322M lung 110% | HOP-62 NSCLC 106% | HOP-92 NSCLC 99.4% | NCI-H522 lung 99.2% | A549/ATCC NSCLC 95.7% | 786-0 renal 100% | COLO 205 colon 107%

CC(=O)Nc1cccc(Cl)c1C
inactive: NCI-H322M lung 94% | HOP-62 NSCLC 100% | NCI-H460 lung 106% | NCI-H522 lung 87.7% | A549/ATCC NSCLC 88.2% | 786-0 renal 96.5% | COLO 205 colon 107%

CCCNC(=O)c1ccc(S(N)(=O)=O)cc1
inactive: NCI-H226 lung 108% | NCI-H322M lung 121% | HOP-62 NSCLC 82.8% | NCI-H460 lung 108% | HOP-92 NSCLC 88.9% | NCI-H522 lung 115% | A549/ATCC NSCLC 112% | 786-0 renal 75.4% | COLO 205 colon 132%

COc1cc(/C=C/C(=O)c2ccccc2)cc(OC)c1OC
inactive: NCI-H226 lung 98.7% | NCI-H322M lung 95.5% | HOP-62 NSCLC 104% | NCI-H460 lung 70.7% | HOP-92 NSCLC 76% | A549/ATCC NSCLC 89.4% | 786-0 renal 89% | COLO 205 colon 48%

CC1CCC2C(C)(C)C3CC12CC1OC13C (stereo unspecified)
inactive: NCI-H226 lung 99.1% | NCI-H322M lung 117% | HOP-62 NSCLC 109% | NCI-H460 lung 100% | NCI-H522 lung 91.7% | A549/ATCC NSCLC 110% | 786-0 renal 98% | COLO 205 colon 109%

Cc1c(C(=O)O)c(=O)n(-c2ccccc2)n1C
inactive: NCI-H226 lung 103% | NCI-H322M lung 122% | HOP-62 NSCLC 96.7% | NCI-H522 lung 104% | A549/ATCC NSCLC 108% | 786-0 renal 113% | COLO 205 colon 110%

Cc1ccccc1C1N=C2Oc3ccccc3C=C2C(=O)N1 (stereo unspecified)
inactive: NCI-H322M lung 37.4% | HOP-62 NSCLC 33.3% | NCI-H460 lung 30.6% | A549/ATCC NSCLC 33.5% | 786-0 renal 37.8%
active: NCI-H522 lung -32.7% | COLO 205 colon 0.577%
